From PubChem BioAssay AID1159580 (chemical genetic matrix, 2015)
About 2,000 (36%) of roughly 5,500 compounds were called active. Not shown: some 18% with an inconclusive outcome. Rule as the data show it: active = normalized growth mostly below about 0.91 (no sharp cut-off); inconclusive = no clear call, values can overlap the other calls; inactive = mostly above about 0.92. Some of the results follow.

Test: chemical genetic growth profiling, strain panel (AID 1159580);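 also: tested at 20 µM; growth read once vehicle control cultures reached saturation at 30 °C; 1 = growth at the plate median or of vehicle wells; lower values mean less growth of the strain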
Details: growth OD

Measured: normalized growth

CCNc1nc(Cl)nc(NCC)n1
inactive: S. cerevisiae deletion strains, locus YJR043C, strain POL32, hits give low values 0.939 | S. cerevisiae deletion strains, locus YJR075W, strain HOC1, hits give low values 0.998 | S. cerevisiae deletion strains, locus YKL009W, strain mrt4, hits give low values 1.01 | S. cerevisiae deletion strains, locus YKL068W, hits give low values 0.995 | S. cerevisiae deletion strains, locus YKL085W, strain MDH1 (second series), hits give low values 1 | S. cerevisiae deletion strains, locus YKL085W, strain MDH1, hits give low values 1 | S. cerevisiae deletion strains, locus YKL160W, strain elf1, hits give low values 1 | S. cerevisiae deletion strains, locus YKL190W, strain CNB1, hits give low values 1 | S. cerevisiae deletion strains, locus YKR001C, strain vps1, hits give low values 1.02 | S. cerevisiae deletion strains, locus YKR026C, strain gcn3, hits give low values 0.985 | S. cerevisiae deletion strains, locus YKR091W, strain srl3, hits give low values 0.996 | S. cerevisiae deletion strains, locus YLL001W, strain dnm1, hits give low values 1 | S. cerevisiae deletion strains, locus YLL026W, hits give low values 0.981 | S. cerevisiae deletion strains, locus YLL041C, strain sdh2, hits give low values 0.992 | S. cerevisiae deletion strains, locus YLR027C, strain aat2, hits give low values 0.977 | S. cerevisiae deletion strains, locus YLR039C, strain RIC1, hits give low values 1 | S. cerevisiae deletion strains, locus YLR058C, strain SHM2, hits give low values 0.999 | S. cerevisiae deletion strains, locus YLR102C, strain apc9, hits give low values 1.01 | S. cerevisiae deletion strains, locus YLR221C, strain rsa3, hits give low values 0.987 | S. cerevisiae deletion strains, locus YLR258W, strain gsy2, hits give low values 0.989 | S. cerevisiae deletion strains, locus YLR262C, strain YPT6 (second series), hits give low values 0.992 | S. cerevisiae deletion strains, locus YLR262C, strain YPT6, hits give low values 0.997 | S. cerevisiae deletion strains, locus YLR268W, strain sec22, hits give low values 1 | S. cerevisiae deletion strains, locus YLR320W, strain mms22, hits give low values 0.986 | S. cerevisiae deletion strains, locus YLR330W, strain CHS5, hits give low values 0.994 | S. cerevisiae deletion strains, locus YLR342W, strain FKS1 (second series), hits give low values 0.995 | S. cerevisiae deletion strains, locus YLR342W, strain FKS1, hits give low values 0.991 | S. cerevisiae deletion strains, locus YLR357W, strain rsc2, hits give low values 0.953 | S. cerevisiae deletion strains, locus YLR370C, strain arc18, hits give low values 1.02 | S. cerevisiae deletion strains, locus YLR371W, strain rom2, hits give low values 1 | S. cerevisiae deletion strains, locus YLR384C, strain iki3, hits give low values 0.976 | S. cerevisiae deletion strains, locus YLR418C, strain cdc73, hits give low values 0.985 | S. cerevisiae deletion strains, locus YML016C, strain PPZ1, hits give low values 1 | S. cerevisiae deletion strains, locus YML032C, strain rad52, hits give low values 1.01 | S. cerevisiae deletion strains, locus YML120C, strain ndi1, hits give low values 1.03 | S. cerevisiae deletion strains, locus YML124C, strain tub3, hits give low values 1.01 | S. cerevisiae deletion strains, locus YMR058W, strain fet3, hits give low values 0.999 | S. cerevisiae deletion strains, locus YMR078C, strain ctf18, hits give low values 1.01 | S. cerevisiae deletion strains, locus YMR125W, strain sto1, hits give low values 0.99 | S. cerevisiae deletion strains, locus YMR129W, hits give low values 0.997 | S. cerevisiae deletion strains, locus YMR205C, strain PFK2, hits give low values 0.997 | S. cerevisiae deletion strains, locus YMR223W, strain ubp8, hits give low values 1.01 | S. cerevisiae deletion strains, locus YMR231W, strain pep5, hits give low values 0.995 | S. cerevisiae deletion strains, locus YMR263W, strain SAP30, hits give low values 1.01 | S. cerevisiae deletion strains, locus YMR307W, strain GAS1, hits give low values 1.06 | S. cerevisiae deletion strains, locus YNL067W, strain RPL9B, hits give low values 0.988 | S. cerevisiae deletion strains, locus YNL071W, strain lat1, hits give low values 0.998 | S. cerevisiae deletion strains, locus YNL128W, strain TEP1, hits give low values 0.997 | S. cerevisiae deletion strains, locus YNL153C, strain GIM3, hits give low values 0.985 | S. cerevisiae deletion strains, locus YNL209W, strain ssb2, hits give low values 0.992 | S. cerevisiae deletion strains, locus YNL233W, strain BNI4, hits give low values 1.01 | S. cerevisiae deletion strains, locus YNL248C, strain rpa49, hits give low values 0.989 | S. cerevisiae deletion strains, locus YNL250W, strain rad50, hits give low values 1.01 | S. cerevisiae deletion strains, locus YNL271C, strain bni1, hits give low values 1.01 | S. cerevisiae deletion strains, locus YNL298W, strain CLA4, hits give low values 1.02 | S. cerevisiae deletion strains, locus YNL307C, strain MCK1, hits give low values 1.01 | S. cerevisiae deletion strains, locus YNL322C, strain KRE1 (second series), hits give low values 0.997 | S. cerevisiae deletion strains, locus YNL322C, strain KRE1, hits give low values 0.996 | S. cerevisiae deletion strains, locus YNR049C, strain mso1, hits give low values 0.988 | S. cerevisiae deletion strains, locus YNR052C, strain pop2, hits give low values 1.02 | S. cerevisiae deletion strains, locus YOL006C, strain TOP1, hits give low values 1.04 | S. cerevisiae deletion strains, locus YOL012C, strain htz1 1.15 | S. cerevisiae deletion strains, locus YOL147C, strain pex11, hits give low values 1.01 | S. cerevisiae deletion strains, locus YOR001W, strain rrp6, hits give low values 0.982 | S. cerevisiae deletion strains, locus YOR061W, strain CKA2, hits give low values 0.994 | S. cerevisiae deletion strains, locus YOR069W, strain VPS5, hits give low values 1 | S. cerevisiae deletion strains, locus YOR070C, strain gyp1, hits give low values 0.983 | S. cerevisiae deletion strains, locus YOR080W, strain dia2, hits give low values 0.998 | S. cerevisiae deletion strains, locus YOR083W, strain WHI5, hits give low values 1.01 | S. cerevisiae deletion strains, locus YOR106W, strain vam3, hits give low values 1.01 | S. cerevisiae deletion strains, locus YOR136W, strain idh2, hits give low values 1 | S. cerevisiae deletion strains, locus YOR144C, strain elg1, hits give low values 1 | S. cerevisiae deletion strains, locus YOR184W, strain ser1, hits give low values 1.02 | S. cerevisiae deletion strains, locus YOR265W, strain rbl2, hits give low values 0.979 | S. cerevisiae deletion strains, locus YOR270C, strain vph1, hits give low values 1.02 | S. cerevisiae deletion strains, locus YOR290C, strain snf2, hits give low values 1.02 | S. cerevisiae deletion strains, locus YOR316C, strain cot1, hits give low values 1 | S. cerevisiae deletion strains, locus YPL051W, strain arl3, hits give low values 0.987 | S. cerevisiae deletion strains, locus YPL055C, strain LGE1, hits give low values 0.992 | S. cerevisiae deletion strains, locus YPL078C, strain atp4, hits give low values 1.03 | S. cerevisiae deletion strains, locus YPL106C, strain sse1, hits give low values 0.987 | S. cerevisiae deletion strains, locus YPL240C, strain hsp82, hits give low values 0.999 | S. cerevisiae deletion strains, locus YPL241C, strain CIN2, hits give low values 0.995 | S. cerevisiae deletion strains, locus YPR119W, strain clb2, hits give low values 0.998 | S. cerevisiae deletion strains, locus YPR141C, strain kar3, hits give low values 1 | S. cerevisiae deletion strains, locus YPR163C, strain tif3, hits give low values 1 | S. cerevisiae deletion strains, locus YPR167C, strain met16, hits give low values 0.996 | S. cerevisiae deletion strains, strain wtn01, hits give low values 1.01 | S. cerevisiae strains, strain wild type, hits give low values 0.997
